Drawing on PubChem BioAssay (NCATS), this text covers Potency and outcome for 29 compounds.

Results filed as inconclusive are left out. Calls of active or inactive are those of the source. Unless noted, calls come from the whole dose curve; as a rule, active = well fitted curve in the direction sought with a large enough effect; inconclusive = small, poorly fitted or top-dose-only effect, or another doubt; inactive = no such curve, though single readings can be large; an effect the other way counts as inactive or inconclusive.

A short description of experiment [1]: NS1 protein of Zika virus - qHTS assay to identify small molecule inhibitors in human HEK 293 cells (AID 1347053). Note: series mostly up to about 46 µM; nearly all actives have a fitted effect of over 55% in size. In a few lines: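 Inhibition of NS1 expression was scored in HEK 293 cells given compound 1 h ahead of MR766 virus (MOI = 0.5). Following 24 h at 37 C, two anti-NS1 antibodies generated a TR-FRET signal, scaled between uninfected and infected controls.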
(In general: In qHTS, concentration-response curves come from the screen itself.)

The target in experiment [2] is T1, Tyrosine-protein phosphatase non-receptor type substrate 1 (Homo sapiens) + Leukocyte surface antigen CD47 (Homo sapiens) (UniProt P78324+Q08722). Description: CD47-SIRPalpha protein protein interaction - LANCE assay qHTS validation (AID 1347057; active = well fitted curve in the direction sought with a large enough effect in the signal ratio, with a control signal flat, not every such curve was filed as active; the % refers to the signal ratio; note: series mostly up to about 38 µM). Summed up: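 First, His-tagged CD47 and Eu-labelled anti-His antibody met the compound for 30 min; next, site-specifically biotinylated SIRPalpha was added for 30 min; finally streptavidin-APC was added before reading the TR-FRET ratio.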
Background: TR-FRET usually uses a lanthanide donor and a delayed reading to cut background.

The target in experiment [3] is T1, Tyrosine-protein phosphatase non-receptor type substrate 1 (Homo sapiens) + Leukocyte surface antigen CD47 (Homo sapiens). The experiment is described as follows: CD47-SIRPalpha protein protein interaction - HTRF assay qHTS validation (AID 1347058; active = well fitted curve in the direction sought with a large enough effect in the signal ratio, not every such curve was filed as active; the % refers to the signal ratio; note: series mostly up to about 38 µM). Summed up: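 TR-FRET read (Ch1/Ch2 ratio) of soluble extracellular CD47 and Avi-biotinylated SIRPalpha domains in PBS pH 7.4 with 0.05% IGEPAL; 7-point compound titration. Sequential 30 min room-temperature steps; non-biotinylated SIRPalpha as control inhibitor.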

In experiment [4] the target is Parathyroid hormone/parathyroid hormone-related peptide receptor (Homo sapiens) (UniProt Q03431). The experiment is described as follows: qHTS for PTHR1 Agonists: Optimization Screen against the NCGC LOPAC library (AID 1347079).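 Note: GloSensor cAMP luminescence in HEK-293 GP2 cells expressing human PTHR1 with IBMX.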 Summed up:
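Agonist readout: GloSensor cAMP luminescence, read after 15 min at room temperature. HEK-293-derived GP2 line carries PTHR1; compounds tested as a titration for 1 hr at 37C in presence of IBMX. M-PTH (1-15) served as control.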

The target of experiment [5] is N-terminal Xaa-Pro-Lys N-methyltransferase 1 (Homo sapiens) (UniProt Q9BV86). Description: qHTS Assay for Inhibitors of N-terminal methyltransferase 1 (NTMT1): LOPAC validation of the NTMT1 SAHH-coupled ThioGlo3 Assay (AID 1347143). Note: nearly all actives have a fitted effect of over 70% in size. Note: potency is the fitted concentration of half-maximal effect. Summed up: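 Fluorescence read-out (excitation 340nm, emission 450nm) of SAH-derived thiol, measured via SAHH coupling and ThioGlo3, taken immediately and after a 30 min room-temperature reaction, then normalized to the background read. Enzyme: NTMT1 at 125nM; cofactor SAM 100uM in the added reagent.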

The subject of experiment [6] is Zika virus NS2B-NS3 protease (unlinked). The experiment is described as follows: Optimization of GU AMC qHTS for Zika virus inhibitors: Unlinked NS2B-NS3 protease assay (AID 1347151). Note: nearly all actives have a fitted effect of over 80% in size. Note: potency is the fitted concentration of half-maximal effect. Summed up:
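Noncovalent complex of NS2B hydrophilic domain and NS3 protease domain, 25 nM final, in 10 mM Tris-HCl pH 8.0, 0.01% Tween 20. AMC fluorescence change over 15 min at room temperature was fitted to a 4-parameter Hill equation.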

The target of experiment [7] is T1, Tyrosine-protein phosphatase non-receptor type substrate 1 (Homo sapiens) + Leukocyte surface antigen CD47 (Homo sapiens). Description: CD47-SIRPalpha protein protein interaction - Alpha assay qHTS validation (AID 1347059).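 Note: bead proximity luminescence from CD47 binding SIRPalpha after compound preincubation with SIRPalpha.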 Summed up:
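Soluble extracellular domains: Avi-tag biotinylated SIRPalpha (25 nM) preincubated 30 min RT with compound, then 6His-CD47 (12.5 nM) 30 min; Ni-NTA acceptor and streptavidin donor beads (10 ug/mL) 30 min, AlphaScreen read. PBS pH 7.4, 0.05% IGEPAL.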

Experiment [8] deals with Zika virus NS2B-NS3 protease (unlinked complex). Description: Confirmatory screen GU AMC qHTS for Zika virus inhibitors (AID 1347153). Note: nearly all actives have a fitted effect of over 70% in size. Summed up: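 Compounds were preincubated 15 min at room temperature with 25 nM noncovalent NS2B-NS3 protease at pH 8.0; AMC substrate added at 10 microM and 15-min fluorescence gain (340/450 nm) converted to percent inhibition, fitted 4-parameter.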

T1 sequence (P78324 whole entry, looked up): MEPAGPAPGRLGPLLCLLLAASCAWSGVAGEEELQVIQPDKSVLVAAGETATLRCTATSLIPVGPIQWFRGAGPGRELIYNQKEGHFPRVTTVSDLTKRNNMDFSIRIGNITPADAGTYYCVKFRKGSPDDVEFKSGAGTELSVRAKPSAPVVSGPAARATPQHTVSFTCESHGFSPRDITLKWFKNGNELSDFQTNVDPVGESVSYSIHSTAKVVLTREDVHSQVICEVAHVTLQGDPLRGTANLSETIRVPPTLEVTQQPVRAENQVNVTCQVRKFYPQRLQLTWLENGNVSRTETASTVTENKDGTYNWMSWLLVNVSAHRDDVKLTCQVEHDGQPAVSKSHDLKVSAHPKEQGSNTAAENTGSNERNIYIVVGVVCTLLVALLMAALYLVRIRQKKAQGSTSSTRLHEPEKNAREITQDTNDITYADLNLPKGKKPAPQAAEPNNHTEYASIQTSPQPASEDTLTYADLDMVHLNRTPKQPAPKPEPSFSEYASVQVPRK
T1 sequence (Q08722 whole entry, looked up): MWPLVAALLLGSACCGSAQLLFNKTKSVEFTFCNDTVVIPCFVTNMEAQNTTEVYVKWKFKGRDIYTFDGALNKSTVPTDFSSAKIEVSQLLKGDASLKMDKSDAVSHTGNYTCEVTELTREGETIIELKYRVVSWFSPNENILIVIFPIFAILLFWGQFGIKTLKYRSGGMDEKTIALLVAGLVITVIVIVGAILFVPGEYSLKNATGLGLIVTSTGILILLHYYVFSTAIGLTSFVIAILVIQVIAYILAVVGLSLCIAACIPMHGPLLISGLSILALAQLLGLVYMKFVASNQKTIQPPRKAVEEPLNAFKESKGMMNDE
Sequence of N-terminal Xaa-Pro-Lys N-methyltransferase 1 (Homo sapiens) (Q9BV86 whole entry, looked up): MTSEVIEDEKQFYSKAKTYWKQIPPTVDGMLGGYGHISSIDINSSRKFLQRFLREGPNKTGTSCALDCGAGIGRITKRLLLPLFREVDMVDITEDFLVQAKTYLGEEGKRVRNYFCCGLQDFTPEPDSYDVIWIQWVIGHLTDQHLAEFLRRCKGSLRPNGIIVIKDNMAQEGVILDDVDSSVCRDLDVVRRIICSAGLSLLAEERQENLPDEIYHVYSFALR
Sequence of Parathyroid hormone/parathyroid hormone-related peptide receptor (Homo sapiens) (Q03431 whole entry, looked up): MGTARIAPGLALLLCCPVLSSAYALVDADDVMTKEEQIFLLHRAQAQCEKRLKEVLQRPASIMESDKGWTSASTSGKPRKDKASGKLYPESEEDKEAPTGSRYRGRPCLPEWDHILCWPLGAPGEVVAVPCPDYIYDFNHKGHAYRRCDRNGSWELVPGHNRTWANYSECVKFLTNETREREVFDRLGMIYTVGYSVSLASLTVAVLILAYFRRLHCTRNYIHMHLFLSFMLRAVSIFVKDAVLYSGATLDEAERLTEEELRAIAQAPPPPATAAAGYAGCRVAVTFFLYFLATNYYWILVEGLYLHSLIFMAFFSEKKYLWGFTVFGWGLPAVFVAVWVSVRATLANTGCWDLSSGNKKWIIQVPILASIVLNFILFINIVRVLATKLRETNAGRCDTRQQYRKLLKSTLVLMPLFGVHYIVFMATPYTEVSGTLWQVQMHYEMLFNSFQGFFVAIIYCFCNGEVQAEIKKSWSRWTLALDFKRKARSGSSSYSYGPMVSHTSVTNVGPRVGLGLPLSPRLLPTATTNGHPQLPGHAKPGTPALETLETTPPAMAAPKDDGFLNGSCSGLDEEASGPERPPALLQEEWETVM

As for `O=C(O)/C=C/c1ccc(O)c(O)c1`, the Potency entry in experiment [1], in experiment [2], in experiment [4] and in experiment [6] was “inactive” in each case. Besides, the outcome in experiment [3] was inactive. Also, the Potency in experiment [5] is 44.7 µM (active).

Regarding `Cc1cccc(C(=O)NCN2CCN(c3ccccc3C#N)CC2)c1`, the Potency result in experiment [1], in experiment [2], in experiment [7], in experiment [4] and in experiment [8] was “inactive” in each case. Moreover, the result in experiment [3] was inactive. Further, the Potency in experiment [6] was 26.7 µM (active).

For `N=C(N)c1ccc(N)cc1`, the Potency result in experiment [1], in experiment [2], in experiment [7], in experiment [4] and in experiment [6] was “inactive” throughout. The outcome in experiment [3] was inactive.

Regarding `O=C(O)C1=CCCNC1`, the Potency result in experiment [1], in experiment [2], in experiment [7], in experiment [4] and in experiment [6] was “inactive” in each case. The result in experiment [3] was inactive.

Take `O=C(O)c1cccnc1C(=O)O`: the Potency result in experiment [1], in experiment [2], in experiment [4], in experiment [5] and in experiment [6] was “inactive” throughout. Besides, the outcome in experiment [3] was inactive.

As to `CCN1C(=O)C=CC1=O`, the Potency result in experiment [1], in experiment [2], in experiment [7], in experiment [4] and in experiment [6] was “inactive” throughout. Moreover, in experiment [3], the outcome was inactive.

Turning to `Nc1ncnc2c1nc(Br)n2C1OC2COP(=O)(O)O[C@@H]2C1O` (some centres undefined), the Potency result in experiment [1], in experiment [2], in experiment [4], in experiment [5] and in experiment [6] was “inactive” throughout. Besides, the result in experiment [3] was inactive.

For `CCCn1c(=O)c2c(ncn2C)n(CCC)c1=O`, the Potency entry in experiment [1], in experiment [2], in experiment [7] and in experiment [5] was “inactive” throughout. For the same compound, the outcome in experiment [3] was inactive.

Turning to `Nc1nc2c(cnn2CCc2ccccc2)c2nc(-c3ccco3)nn12`, the Potency result in experiment [1], in experiment [2], in experiment [7] and in experiment [4] was “inactive” each time. In addition, in experiment [3], the outcome was inactive. Besides, in experiment [6], the Potency is 23.8 µM (active).

On to `COc1ccc2c(c1)c(CC(=O)O)c(C)n2C(=O)c1ccccc1`, for which the Potency result in experiment [1], in experiment [2], in experiment [4] and in experiment [5] was “inactive” in each case. Moreover, the result in experiment [3] was inactive.

For the compound `NCC(O)C1CCCCCCC1` (centres undefined), the Potency entry in experiment [1], in experiment [2], in experiment [7], in experiment [4] and in experiment [6] was “inactive” each time. In addition, in experiment [3], the outcome was inactive.

Regarding `CC(C)NC[C@H](O)COc1ccc(CC(N)=O)cc1`, the Potency entry in experiment [1], in experiment [2], in experiment [7] and in experiment [5] was “inactive” in each case. Besides, the result in experiment [3] was inactive.

For `CN1CCCC1CCOC(C)(c1ccccc1)c1ccc(Cl)cc1` (centres undefined), the Potency result in experiment [1], in experiment [2], in experiment [7], in experiment [4] and in experiment [6] was “inactive” in each case. In experiment [3], the result was inactive.

Take `O=c1ccc2c(OCCCCc3ccccc3)c3ccoc3cc2o1`: the Potency result in experiment [1], in experiment [2], in experiment [7] and in experiment [4] was “inactive” in each case. Also, in experiment [3], the result was inactive. In addition, in experiment [6], the Potency is 26.7 µM (active).

Turning to `c1ccc(C(NCCNC(c2ccccc2)c2ccccc2)c2ccccc2)cc1`, the Potency entry in experiment [1], in experiment [2], in experiment [4], in experiment [5] and in experiment [6] was “inactive” throughout. Also, the result in experiment [3] was inactive.

With `CSC(=N)N`, the Potency result in experiment [1], in experiment [2], in experiment [4], in experiment [5] and in experiment [6] was “inactive” throughout. Besides, in experiment [3], the result was inactive.

Consider `CCCCCCCCCCCCCCC[C@H](O)[C@H](N)CO`, for which the Potency entry in experiment [1], in experiment [2], in experiment [4], in experiment [5] and in experiment [6] was “inactive” throughout. Moreover, in experiment [3], the result was inactive.

With `Nc1ncnc2c1c(-c1ccc(Oc3ccccc3)cc1)cn2C1CCCC1`, the Potency entry in experiment [1], in experiment [2] and in experiment [4] was “inactive” throughout. In addition, the outcome in experiment [3] was inactive. In addition, the Potency in experiment [5] is 79.4 µM (active).

On to `O=c1[nH]c2ccccc2c2ccccc12`, for which the Potency entry in experiment [1], in experiment [2], in experiment [7] and in experiment [4] was “inactive” each time. Moreover, the result in experiment [3] was inactive. The Potency in experiment [6] is 26.7 µM (active).

As for `Cc1ccccc1/C=C/C1=NCCN1`, the Potency result in experiment [1], in experiment [2], in experiment [7], in experiment [4] and in experiment [6] was “inactive” each time. Moreover, the outcome in experiment [3] was inactive.

Take `NC1CCN(O)C1=O` (centres undefined): the Potency result in experiment [1], in experiment [2], in experiment [4] and in experiment [5] was “inactive” each time. The outcome in experiment [3] was inactive.

On to `O=C(OCCN1CCOCC1)C1(c2ccccc2)CCCCC1`, for which the Potency result in experiment [1], in experiment [2], in experiment [7], in experiment [4] and in experiment [6] was “inactive” in each case. In addition, the outcome in experiment [3] was inactive.

In the case of `O=c1oc(Cl)c(Cl)c2ccccc12`, the Potency entry in experiment [1], in experiment [2] and in experiment [4] was “inactive” throughout. For the same compound, in experiment [3], the result was inactive. Moreover, the Potency in experiment [5] is 50.1 µM (active).

Turning to `C[C@]12C=CC(=O)C=C1CC[C@@H]1C2=CC[C@]2(C)[C@@H](C(=O)CN3CCN(c4cc(N5CCCC5)nc(N5CCCC5)n4)CC3)CC[C@@H]12`, the Potency result in experiment [1], in experiment [2], in experiment [7], in experiment [4] and in experiment [6] was “inactive” each time. In addition, the result in experiment [3] was inactive.

Take `NCC(O)(CS(=O)(=O)O)c1ccc(Cl)cc1` (centres undefined): the Potency result in experiment [1], in experiment [2], in experiment [4], in experiment [5] and in experiment [6] was “inactive” in each case. Further, the result in experiment [3] was inactive.

Take `CCN(CC)CCCCCCCCOC(=O)c1cc(OC)c(OC)c(OC)c1`: the Potency result in experiment [1], in experiment [2], in experiment [7], in experiment [4] and in experiment [6] was “inactive” each time. Moreover, the outcome in experiment [3] was inactive.

For `COC(=O)C(N)Cc1ccc(Cl)cc1` (centres undefined), the Potency entry in experiment [1], in experiment [2], in experiment [4], in experiment [5] and in experiment [6] was “inactive” throughout. The result in experiment [3] was inactive.

Take `CCCC(=O)NCCc1c2n(c3ccc(OC)cc13)CCCc1ccccc1-2`: the Potency entry in experiment [1], in experiment [2], in experiment [7] and in experiment [4] was “inactive” throughout. In experiment [3], the outcome was inactive. Moreover, in experiment [6], the Potency is 26.7 µM (active).

In the case of `CC(N)(Cc1ccc(O)cc1)C(=O)O` (centres undefined), the Potency entry in experiment [1], in experiment [2], in experiment [7], in experiment [5] and in experiment [6] was “inactive” throughout. In addition, the result in experiment [3] was inactive.
